# Values joined by “and” are separate entries in the source; they are usually repeats but may differ in a detail not shown here. Equal entries are not always repeated. Inconclusive results are not listed. Active and inactive are the calls of the source. The calls were made as follows: active = hit-call score of the fitted dose curve at least 0.9, where 1 is the maximum; inconclusive = response in the unintended direction; inactive = score below 0.9.
# Tests used:
# [1] = target: zebrafish Thyroid Hormone Receptor alpha (TRa), thraa (gene 30670) (UniProt Q98867); assay: ATG_zfTRa_XSP1: Attagene TRANS-FACTORIAL Multi-Species (XSP1) HepG2 Assay for zebrafish Thyroid Hormone Receptor alpha (TRa) (AID 2283807)
# Outline: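 HepG2 cells transiently transfected with GAL4-UAS reporter units including a zebrafish TRa–Gal4 chimera, dosed 24 h with 3 nM 6-alpha-fluorotestosterone present. Reporter mRNA quantified by RT-PCR and capillary electrophoresis; gain versus DMSO.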
# [2] = target: zebrafish Thyroid Hormone Receptor beta (TRb), thrb (gene 30607) (UniProt Q9PVE4); assay: ATG_zfTRb_XSP1: Attagene TRANS-FACTORIAL Multi-Species (XSP1) HepG2 Assay for zebrafish Thyroid Hormone Receptor beta (TRb) (AID 2283809)
# Outline: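 HepG2 cells transiently transfected with multiplexed GAL4-UAS reporter units expressing chimeric zebrafish TRb–Gal4. Dosed 24 h with 3 nM 6-alpha-fluorotestosterone present; reporter mRNA measured by RT-PCR, HpaI digestion and capillary electrophoresis; gain of signal versus DMSO.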
# [3] = ATG_XTT_Cytotoxicity_XSP1: Cytotoxicity Assessment in the Attagene TRANS-FACTORIAL Multi-Species (XSP1) HepG2 Assay (AID 2283810)
# Outline: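 XTT viability readout taken at 24 hours post-dosing in HepG2 liver cells co-treated with 3 nM 6-alpha-fluorotestosterone. Signal loss relative to DMSO controls reflects cytotoxicity.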
# [4] = ATG_M_06_XSP2: Attagene TRANS-FACTORIAL Multi-Species (XSP2) HepG2 Assay for M06 Transcription Factor (Internal Marker) (AID 2283811);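 also: hits are increases in signal above the DMSO baseline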
# Outline: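 HepG2 cells transiently transfected with GAL4-UAS multiple reporter units, medium containing 3 nM 6-alpha-fluorotestosterone and 1.5 nM norgestrel; reporter mRNA measured 24 hours post-dosing by RT-PCR and capillary electrophoresis. Internal background marker, gain of signal vs DMSO.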
# [5] = system: turtle Estrogen Receptor (ERa), gene 101933533; assay: ATG_trERa_XSP2: Attagene TRANS-FACTORIAL Multi-Species (XSP2) HepG2 Assay for turtle Estrogen Receptor (ERa) (AID 2283812);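 also: human HepG2 liver cells transiently expressing turtle ERa-Gal4 chimeric receptor; actives raise reporter signal above DMSO so AC50 reflects agonist activity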
# Outline: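 HepG2 cells transiently transfected with GAL4-UAS reporter units expressing turtle ERa-Gal4 chimera. Reporter mRNA measured after 24 h dosing by RT-PCR, fluorescent labelling and capillary electrophoresis; gain of signal fitted versus DMSO.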
# [6] = target: zebrafish Estrogen Receptor (ER1), esr1 (gene 259252) (UniProt P57717); assay: ATG_zfER1_XSP2: Attagene TRANS-FACTORIAL Multi-Species (XSP2) HepG2 Assay for zebrafish Estrogen Receptor (ER1) (AID 2283816)
# Outline: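 HepG2 cells transiently transfected with a GAL4-UAS reporter and a chimeric zebrafish ER1-Gal4 construct, dosed 24 h. Reporter mRNA quantified by RT-PCR, labelling, HpaI digestion and capillary electrophoresis, relative to DMSO.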
# [7] = target: chicken Estrogen Receptor (ERa), ESR1 (gene 396099) (UniProt P06212); assay: ATG_chERa_XSP2: Attagene TRANS-FACTORIAL Multi-Species (XSP2) HepG2 Assay for chicken Estrogen Receptor (ERa) (AID 2283817);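 also: actives raise reporter signal above DMSO so AC50 reflects ER activation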
# Outline: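 Transiently transfected HepG2 cells expressing chimeric chicken ERa-GAL4 reporter units, dosed 24 h with 3 nM 6-alpha-fluorotestosterone and 1.5 nM norgestrel present. Reporter mRNA measured by RT-PCR and capillary electrophoresis; gain-of-signal fitted relative to DMSO.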
# [8] = system: zebrafish Estrogen Receptor (ER2a), gene 317734; assay: ATG_zfER2a_XSP2: Attagene TRANS-FACTORIAL Multi-Species (XSP2) HepG2 Assay for zebrafish Estrogen Receptor (ER2a) (AID 2283818);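 also: hits raise reporter mRNA so AC50 reflects activation of zebrafish ER2a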
# Outline: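 HepG2 cells transiently transfected with GAL4-UAS reporter units and chimeric zebrafish ER2a-Gal4, exposed 24 h; medium contains 3 nM 6-alpha-fluorotestosterone and 1.5 nM norgestrel. Reporter mRNA quantified by RT-PCR, HpaI digestion, capillary electrophoresis; gain versus DMSO.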
# [9] = system: frog Estrogen Receptor (ER), gene 398734; assay: ATG_frER1_XSP2: Attagene TRANS-FACTORIAL Multi-Species (XSP2) HepG2 Assay for frog Estrogen Receptor (ER) (AID 2283821);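 also: hits raise reporter mRNA above DMSO baseline so potency means agonist or activator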
# Outline: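 HepG2 cells transiently transfected with GAL4-UAS reporter units expressing a chimeric frog ER-Gal4 protein; 24 h exposure. Reporter mRNA quantified by RT-PCR, fluorescent labelling and capillary electrophoresis; gain of signal fitted against DMSO baseline.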
# [10] = system: zebrafish Estrogen Receptor (ER2b), gene 317733; assay: ATG_zfER2b_XSP2: Attagene TRANS-FACTORIAL Multi-Species (XSP2) HepG2 Assay for zebrafish Estrogen Receptor (ER2b) (AID 2283823);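 also: fitted upward as reporter gain over DMSO so potency reflects activation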
# Outline: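 Transcriptional induction measured as reporter mRNA (RT-PCR, fluorescent capillary electrophoresis) in transiently transfected HepG2 cells after 24 h dosing; DMSO served as negative control and baseline.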
# [11] = system: frog Estrogen Receptor (ER2), gene 100174814; assay: ATG_frER2_XSP2: Attagene TRANS-FACTORIAL Multi-Species (XSP2) HepG2 Assay for frog Estrogen Receptor (ER2) (AID 2283828)
# Outline: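 HepG2 cells transiently transfected with multiplexed GAL4-UAS reporter units expressing chimeric frog ER2–Gal4 protein; reporter mRNA measured 24 h after chemical dosing by RT-PCR, fluorescent labeling and capillary electrophoresis. Gain-of-signal fitted relative to DMSO baseline.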
# [12] = target: Estrogen receptor beta (Homo sapiens) (UniProt Q92731); assay: ATG_hERb_XSP2: Attagene TRANS-FACTORIAL Multi-Species (XSP2) HepG2 Assay for human Estrogen Receptor (ERb) (AID 2283813);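 also: actives raise reporter mRNA above DMSO so AC50 reflects agonist induction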
# Outline: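 HepG2 cells transiently transfected with GAL4-UAS reporter units and chimeric human ERb-Gal4, 24 h exposure. Reporter mRNA quantified by RT-PCR with FAM labelling, HpaI digestion and capillary electrophoresis; gain of signal versus DMSO.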
# [13] = system: turtle Androgen Receptor (AR), gene 101947425; assay: ATG_trAR_XSP2: Attagene TRANS-FACTORIAL Multi-Species (XSP2) HepG2 Assay for turtle Androgen Receptor (AR) (AID 2283815)
# Outline: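 HepG2 cells transiently transfected with GAL4-UAS reporter units for chimeric NR-Gal4 receptors; 24 h dosing in presence of 3 nM 6-alpha-fluorotestosterone and 1.5 nM norgestrel. Reporter mRNA by RT-PCR and capillary electrophoresis, gain of signal versus DMSO.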
# [14] = system: chicken Androgen Receptor (AR), gene 422165; assay: ATG_chAR_XSP2: Attagene TRANS-FACTORIAL Multi-Species (XSP2) HepG2 Assay for chicken Androgen Receptor (AR) (AID 2283819);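 also: hits raise reporter mRNA above DMSO so potency is for activation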
# Outline: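 HepG2 cells transiently transfected with chicken AR–GAL4 chimeric reporter constructs, stimulated with 3 nM 6-alpha-fluorotestosterone plus 1.5 nM norgestrel, dosed 24 h. Reporter mRNA quantified by RT-PCR and capillary electrophoresis; gain of signal fitted versus DMSO.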
# [15] = system: frog Androgen Receptor (AR), gene 399456; assay: ATG_frAR_XSP2: Attagene TRANS-FACTORIAL Multi-Species (XSP2) HepG2 Assay for frog Androgen Receptor (AR) (AID 2283824);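 also: actives raise reporter signal above DMSO so AC50 reflects agonist-like induction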
# Outline: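 HepG2 cells transiently transfected with GAL4-UAS reporter units and frog (Xenopus laevis) AR-Gal4 chimera; reporter mRNA measured 24 h after dosing by RT-PCR and capillary electrophoresis. Gain of signal fitted relative to DMSO baseline.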
# [16] = system: zebrafish Androgen Receptor (AR), gene 100005148; assay: ATG_zfAR_XSP2: Attagene TRANS-FACTORIAL Multi-Species (XSP2) HepG2 Assay for zebrafish Androgen Receptor (AR) (AID 2283825);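 also: hits raise reporter mRNA above DMSO so AC50 reflects agonist-type gain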
# Outline: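 Zebrafish AR–GAL4 chimera transiently expressed with GAL4-UAS reporter in HepG2 cells, co-stimulated with 3 nM 6-alpha-fluorotestosterone and 1.5 nM norgestrel; 24 h dosing, reporter mRNA read by RT-PCR/capillary electrophoresis versus DMSO.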
# [17] = target: GAL4 Transcription Factor (Internal Marker), GAL4 (gene 855828) (UniProt P04386); assay: ATG_GAL4_XSP2: Attagene TRANS-FACTORIAL Multi-Species (XSP2) HepG2 Assay for GAL4 Transcription Factor (Internal Marker) (AID 2283814);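 also: GAL4 reporter mRNA background control in MRTU transfected cells not a receptor target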
# Outline: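 HepG2 cells transiently transfected with GAL4-UAS reporter units, stimulated with 3 nM 6-alpha-fluorotestosterone plus 1.5 nM norgestrel, dosed 24 h. Reporter mRNA by RT-PCR/capillary electrophoresis; gain-of-signal fit versus DMSO, background control.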
# [18] = target: Peroxisome proliferator-activated receptor gamma (Homo sapiens) (UniProt P37231); assay: ATG_hPPARg_XSP2: Attagene TRANS-FACTORIAL Multi-Species (XSP2) HepG2 Assay for human Peroxisome Proliferator-activated Receptor gamma (PPARg) (AID 2283829);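 also: actives raise reporter mRNA above DMSO so AC50 reflects PPARg activation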
# Outline: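 Human HepG2 cells carried transiently transfected Gal4 reporter units and were treated with chemical for 24 h alongside androgen-receptor stimulants (3 nM 6-alpha-fluorotestosterone, 1.5 nM norgestrel). Reporter transcripts were detected by RT-PCR with capillary electrophoresis, analysed in the positive direction against DMSO.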
# zebrafish Estrogen Receptor (ER1), esr1 (gene 259252), sequence (P57717 whole entry, looked up, the tested form may be a part): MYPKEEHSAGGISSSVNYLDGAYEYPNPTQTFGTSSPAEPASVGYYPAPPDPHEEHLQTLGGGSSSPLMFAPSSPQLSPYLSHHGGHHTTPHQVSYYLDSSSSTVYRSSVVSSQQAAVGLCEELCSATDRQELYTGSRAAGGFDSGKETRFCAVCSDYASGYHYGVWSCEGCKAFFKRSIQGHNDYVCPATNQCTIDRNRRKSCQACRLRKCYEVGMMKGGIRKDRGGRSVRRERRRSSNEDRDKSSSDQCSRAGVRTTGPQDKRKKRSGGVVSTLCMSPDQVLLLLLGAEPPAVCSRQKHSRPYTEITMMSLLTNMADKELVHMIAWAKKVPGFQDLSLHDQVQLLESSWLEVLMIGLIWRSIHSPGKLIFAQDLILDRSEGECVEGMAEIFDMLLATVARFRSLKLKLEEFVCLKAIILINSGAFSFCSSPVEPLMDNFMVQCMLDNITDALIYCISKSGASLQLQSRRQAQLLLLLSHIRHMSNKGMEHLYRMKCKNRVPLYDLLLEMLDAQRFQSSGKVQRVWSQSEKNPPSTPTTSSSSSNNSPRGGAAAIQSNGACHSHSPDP
# chicken Estrogen Receptor (ERa), ESR1 (gene 396099), sequence (P06212 whole entry, looked up, the tested form may be a part): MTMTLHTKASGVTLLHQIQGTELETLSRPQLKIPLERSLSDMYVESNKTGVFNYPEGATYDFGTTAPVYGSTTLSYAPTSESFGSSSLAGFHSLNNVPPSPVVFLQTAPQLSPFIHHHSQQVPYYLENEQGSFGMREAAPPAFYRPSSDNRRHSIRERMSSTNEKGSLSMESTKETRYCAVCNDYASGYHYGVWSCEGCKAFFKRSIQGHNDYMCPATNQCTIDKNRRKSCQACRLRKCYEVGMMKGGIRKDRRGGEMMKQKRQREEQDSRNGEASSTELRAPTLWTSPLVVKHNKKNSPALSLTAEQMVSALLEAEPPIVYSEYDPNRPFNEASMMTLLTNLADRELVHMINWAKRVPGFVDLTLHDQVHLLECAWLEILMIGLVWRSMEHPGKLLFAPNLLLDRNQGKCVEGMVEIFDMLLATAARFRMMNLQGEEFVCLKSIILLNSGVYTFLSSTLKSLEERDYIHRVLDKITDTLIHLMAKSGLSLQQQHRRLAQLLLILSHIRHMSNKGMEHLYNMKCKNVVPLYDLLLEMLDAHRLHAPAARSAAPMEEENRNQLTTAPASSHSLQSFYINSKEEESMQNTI
# zebrafish Thyroid Hormone Receptor beta (TRb), thrb (gene 30607), sequence (Q9PVE4 whole entry, looked up, the tested form may be a part): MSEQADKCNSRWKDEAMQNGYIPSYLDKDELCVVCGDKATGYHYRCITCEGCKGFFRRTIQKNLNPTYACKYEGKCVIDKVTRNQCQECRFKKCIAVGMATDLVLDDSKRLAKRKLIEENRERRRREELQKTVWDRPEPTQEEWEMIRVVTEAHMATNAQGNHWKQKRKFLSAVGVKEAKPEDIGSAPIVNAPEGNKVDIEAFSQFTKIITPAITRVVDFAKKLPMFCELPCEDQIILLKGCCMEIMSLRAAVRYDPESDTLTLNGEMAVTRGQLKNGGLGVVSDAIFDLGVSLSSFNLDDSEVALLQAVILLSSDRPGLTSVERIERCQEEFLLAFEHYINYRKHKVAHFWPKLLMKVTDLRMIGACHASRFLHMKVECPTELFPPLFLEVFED
# zebrafish Thyroid Hormone Receptor alpha (TRa), thraa (gene 30670), sequence (Q98867 whole entry, looked up, the tested form may be a part): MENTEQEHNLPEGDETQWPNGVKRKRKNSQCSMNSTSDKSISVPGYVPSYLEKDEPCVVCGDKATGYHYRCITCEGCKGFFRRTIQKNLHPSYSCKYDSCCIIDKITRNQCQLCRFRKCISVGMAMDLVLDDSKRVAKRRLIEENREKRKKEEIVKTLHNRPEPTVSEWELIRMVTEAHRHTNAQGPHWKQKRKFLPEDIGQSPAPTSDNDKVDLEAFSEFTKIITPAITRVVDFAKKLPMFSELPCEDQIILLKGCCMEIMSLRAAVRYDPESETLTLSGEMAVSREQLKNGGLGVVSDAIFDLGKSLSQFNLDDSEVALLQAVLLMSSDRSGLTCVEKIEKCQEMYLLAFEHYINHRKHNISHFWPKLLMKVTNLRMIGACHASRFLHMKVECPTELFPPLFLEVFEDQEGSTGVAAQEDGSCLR
# Peroxisome proliferator-activated receptor gamma (Homo sapiens), sequence (P37231 whole entry, looked up, the tested form may be a part): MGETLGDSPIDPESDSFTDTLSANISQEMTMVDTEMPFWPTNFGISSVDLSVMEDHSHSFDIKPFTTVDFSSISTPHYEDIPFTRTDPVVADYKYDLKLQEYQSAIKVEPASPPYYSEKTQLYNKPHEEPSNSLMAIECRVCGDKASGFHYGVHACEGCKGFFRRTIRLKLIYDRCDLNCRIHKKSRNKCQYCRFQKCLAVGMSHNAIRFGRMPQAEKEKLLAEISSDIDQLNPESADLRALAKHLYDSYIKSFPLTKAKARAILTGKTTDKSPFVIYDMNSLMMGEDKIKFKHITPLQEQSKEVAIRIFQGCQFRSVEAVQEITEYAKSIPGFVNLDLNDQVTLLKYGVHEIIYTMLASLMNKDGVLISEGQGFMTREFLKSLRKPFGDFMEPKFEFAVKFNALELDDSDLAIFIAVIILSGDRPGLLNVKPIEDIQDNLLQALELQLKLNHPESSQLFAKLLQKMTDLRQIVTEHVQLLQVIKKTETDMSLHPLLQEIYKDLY
# GAL4 Transcription Factor (Internal Marker), GAL4 (gene 855828), sequence (P04386 whole entry, looked up, the tested form may be a part): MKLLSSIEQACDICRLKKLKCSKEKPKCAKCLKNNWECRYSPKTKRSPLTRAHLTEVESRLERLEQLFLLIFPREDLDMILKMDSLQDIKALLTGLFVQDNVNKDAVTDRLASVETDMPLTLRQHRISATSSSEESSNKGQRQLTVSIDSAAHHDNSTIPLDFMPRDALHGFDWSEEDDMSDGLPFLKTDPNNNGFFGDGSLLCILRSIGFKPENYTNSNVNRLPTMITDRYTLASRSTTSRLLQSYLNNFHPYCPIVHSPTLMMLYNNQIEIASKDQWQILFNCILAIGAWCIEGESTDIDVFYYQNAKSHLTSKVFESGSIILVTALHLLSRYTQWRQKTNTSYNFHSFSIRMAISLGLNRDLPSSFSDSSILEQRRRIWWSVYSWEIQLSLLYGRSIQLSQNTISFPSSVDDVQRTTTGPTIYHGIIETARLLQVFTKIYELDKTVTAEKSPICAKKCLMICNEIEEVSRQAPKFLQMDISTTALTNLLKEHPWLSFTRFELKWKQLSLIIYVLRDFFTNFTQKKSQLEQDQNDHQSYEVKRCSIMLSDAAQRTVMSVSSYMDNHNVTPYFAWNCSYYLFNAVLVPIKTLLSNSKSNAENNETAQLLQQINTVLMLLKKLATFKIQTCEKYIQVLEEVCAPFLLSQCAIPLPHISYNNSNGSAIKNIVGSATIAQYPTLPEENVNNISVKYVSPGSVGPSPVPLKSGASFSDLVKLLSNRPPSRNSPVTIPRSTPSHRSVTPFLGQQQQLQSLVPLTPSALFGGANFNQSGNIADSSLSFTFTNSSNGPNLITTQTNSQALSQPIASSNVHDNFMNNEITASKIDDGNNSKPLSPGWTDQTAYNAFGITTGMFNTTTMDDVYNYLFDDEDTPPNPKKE
# Estrogen receptor beta (Homo sapiens), sequence (Q92731 whole entry, looked up, the tested form may be a part): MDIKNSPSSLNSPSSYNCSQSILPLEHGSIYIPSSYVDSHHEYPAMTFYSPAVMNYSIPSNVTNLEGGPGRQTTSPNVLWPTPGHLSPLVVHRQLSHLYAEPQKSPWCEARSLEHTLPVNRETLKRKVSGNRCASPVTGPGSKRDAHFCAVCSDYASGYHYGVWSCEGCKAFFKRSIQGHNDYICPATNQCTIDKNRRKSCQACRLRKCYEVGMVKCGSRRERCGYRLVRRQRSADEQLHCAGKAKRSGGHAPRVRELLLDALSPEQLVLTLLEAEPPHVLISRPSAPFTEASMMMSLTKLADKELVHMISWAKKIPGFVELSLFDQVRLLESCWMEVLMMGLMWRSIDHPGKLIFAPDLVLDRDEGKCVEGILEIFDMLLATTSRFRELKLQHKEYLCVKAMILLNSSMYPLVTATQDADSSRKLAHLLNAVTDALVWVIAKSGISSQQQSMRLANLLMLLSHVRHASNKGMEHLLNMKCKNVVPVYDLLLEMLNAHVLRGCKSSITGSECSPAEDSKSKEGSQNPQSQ
structure (smiles),measurement,setting,value
CC/C(=C(/CC)c1ccc(O)cc1)c1ccc(O)cc1,outcome,[1],inactive
same,outcome,[2],inactive
same,outcome,[3],inactive
same,outcome,[4],inactive
same,AC50,[5],0.138 nM (active)
same,AC50,[6],1.41 nM (active)
same,AC50,[7],0.0727 nM (active)
same,AC50,[8],0.243 nM (active)
same,AC50,[9],0.213 nM (active)
same,AC50,[10],0.468 nM (active)
same,AC50,[11],0.41 nM (active)
O=C(O)Cc1cc(I)c(Oc2ccc(O)c(I)c2)c(I)c1,outcome,[4],inactive
same,outcome,[5],inactive
same,outcome,[12],inactive
same,outcome,[13],inactive
same,outcome,[6],inactive
same,outcome,[7],inactive
same,outcome,[8],inactive
same,outcome,[14],inactive
same,outcome,[9],inactive
same,outcome,[10],inactive
same,outcome,[15],inactive
same,outcome,[16],inactive
same,outcome,[11],inactive
C[C@]12CC[C@@H]3c4ccc(O)cc4CC[C@H]3[C@@H]1CCC2=O,outcome,[1],inactive
same,outcome,[2],inactive
same,outcome,[3],inactive
same,outcome,[4],inactive
same,AC50,[5],5.33 nM (active)
same,AC50,[6],10.5 nM (active)
same,AC50,[7],4.28 nM (active)
same,AC50,[8],10.3 nM (active)
same,AC50,[9],7.26 nM (active)
same,AC50,[10],7.92 nM (active)
same,AC50,[11],7.8 nM (active)
O=c1c(-c2ccc(O)cc2)coc2cc(O)cc(O)c12,outcome,[4],inactive
same,AC50,[5],213 nM (active) and 25.4 nM (active)
same,outcome,[17],inactive
same,outcome,[13],inactive
same,AC50,[7],467 nM (active) and 29.3 nM (active)
same,AC50,[8],41.6 nM (active) and 4.15 nM (active)
same,AC50,[9],126 nM (active) and 17.4 nM (active)
same,AC50,[10],366 nM (active) and 55.1 nM (active)
same,outcome,[16],inactive
same,AC50,[11],174 nM (active) and 6.08 nM (active)
same,outcome,[18],inactive
